From PubChem BioAssay AID1159580 (chemical genetic matrix, 2015)
The campaign covered roughly 5,500 compounds. About 2,000 (36%) were called active. Another 18% or so got no clear call; they are omitted. No stated cut-off is given here; in the data, active means normalized growth mostly below about 0.91 (no sharp cut-off); inconclusive means no clear call, values can overlap the other calls; inactive means mostly above about 0.92. This is one part of the list.

Assay: chemical genetic growth profiling, strain panel (AID 1159580);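 further: tested at 20 µM; growth read once vehicle control cultures reached saturation at 30 °C; 1 = growth at the plate median or of vehicle wells; lower values mean less growth of the strain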
Conditions: growth OD

Measured: normalized growth

O=C1NS(=O)(=O)c2ccccc21
inactive: S. cerevisiae deletion strains, locus YJR066W, strain TOR1, active compounds read low 0.939 | S. cerevisiae deletion strains, locus YKL009W, strain mrt4, active compounds read low 0.988 | S. cerevisiae deletion strains, locus YKL068W, active compounds read low 1 | S. cerevisiae deletion strains, locus YKL085W, strain MDH1 (second series), active compounds read low 0.994 | S. cerevisiae deletion strains, locus YKL085W, strain MDH1, active compounds read low 0.994 | S. cerevisiae deletion strains, locus YKL160W, strain elf1, active compounds read low 0.991 | S. cerevisiae deletion strains, locus YKL190W, strain CNB1, active compounds read low 1.01 | S. cerevisiae deletion strains, locus YKR001C, strain vps1, active compounds read low 0.996 | S. cerevisiae deletion strains, locus YKR026C, strain gcn3, active compounds read low 1.03 | S. cerevisiae deletion strains, locus YKR091W, strain srl3, active compounds read low 1.01 | S. cerevisiae deletion strains, locus YLL001W, strain dnm1, active compounds read low 0.986 | S. cerevisiae deletion strains, locus YLL026W, active compounds read low 1.02 | S. cerevisiae deletion strains, locus YLL041C, strain sdh2, active compounds read low 1.02 | S. cerevisiae deletion strains, locus YLR027C, strain aat2, active compounds read low 1.02 | S. cerevisiae deletion strains, locus YLR039C, strain RIC1, active compounds read low 1.01 | S. cerevisiae deletion strains, locus YLR058C, strain SHM2, active compounds read low 1.02 | S. cerevisiae deletion strains, locus YLR102C, strain apc9, active compounds read low 0.979 | S. cerevisiae deletion strains, locus YLR113W, strain HOG1, active compounds read low 0.978 | S. cerevisiae deletion strains, locus YLR221C, strain rsa3, active compounds read low 1.06 | S. cerevisiae deletion strains, locus YLR258W, strain gsy2, active compounds read low 1.03 | S. cerevisiae deletion strains, locus YLR262C, strain YPT6 (second series), active compounds read low 1.01 | S. cerevisiae deletion strains, locus YLR262C, strain YPT6, active compounds read low 1.02 | S. cerevisiae deletion strains, locus YLR268W, strain sec22, active compounds read low 0.978 | S. cerevisiae deletion strains, locus YLR320W, strain mms22, active compounds read low 1.06 | S. cerevisiae deletion strains, locus YLR330W, strain CHS5, active compounds read low 1 | S. cerevisiae deletion strains, locus YLR342W, strain FKS1 (second series), active compounds read low 0.968 | S. cerevisiae deletion strains, locus YLR342W, strain FKS1, active compounds read low 1.03 | S. cerevisiae deletion strains, locus YLR357W, strain rsc2, active compounds read low 1.01 | S. cerevisiae deletion strains, locus YLR370C, strain arc18, active compounds read low 1.02 | S. cerevisiae deletion strains, locus YLR371W, strain rom2, active compounds read low 0.983 | S. cerevisiae deletion strains, locus YLR384C, strain iki3, active compounds read low 1.04 | S. cerevisiae deletion strains, locus YLR418C, strain cdc73, active compounds read low 0.989 | S. cerevisiae deletion strains, locus YML016C, strain PPZ1, active compounds read low 1.01 | S. cerevisiae deletion strains, locus YML032C, strain rad52, active compounds read low 0.986 | S. cerevisiae deletion strains, locus YML120C, strain ndi1, active compounds read low 0.995 | S. cerevisiae deletion strains, locus YML124C, strain tub3, active compounds read low 0.999 | S. cerevisiae deletion strains, locus YMR058W, strain fet3, active compounds read low 1.03 | S. cerevisiae deletion strains, locus YMR078C, strain ctf18, active compounds read low 0.989 | S. cerevisiae deletion strains, locus YMR125W, strain sto1, active compounds read low 0.999 | S. cerevisiae deletion strains, locus YMR129W, active compounds read low 1.02 | S. cerevisiae deletion strains, locus YMR205C, strain PFK2, active compounds read low 1.03 | S. cerevisiae deletion strains, locus YMR223W, strain ubp8, active compounds read low 0.985 | S. cerevisiae deletion strains, locus YMR231W, strain pep5, active compounds read low 1.02 | S. cerevisiae deletion strains, locus YMR307W, strain GAS1, active compounds read low 0.935 | S. cerevisiae deletion strains, locus YNL067W, strain RPL9B, active compounds read low 1.01 | S. cerevisiae deletion strains, locus YNL071W, strain lat1, active compounds read low 1.01 | S. cerevisiae deletion strains, locus YNL153C, strain GIM3, active compounds read low 1.03 | S. cerevisiae deletion strains, locus YNL183C, strain NPR1, active compounds read low 0.931 | S. cerevisiae deletion strains, locus YNL209W, strain ssb2, active compounds read low 1 | S. cerevisiae deletion strains, locus YNL233W, strain BNI4, active compounds read low 1.02 | S. cerevisiae deletion strains, locus YNL248C, strain rpa49, active compounds read low 1.08 | S. cerevisiae deletion strains, locus YNL250W, strain rad50, active compounds read low 0.985 | S. cerevisiae deletion strains, locus YNL271C, strain bni1, active compounds read low 0.986 | S. cerevisiae deletion strains, locus YNL298W, strain CLA4, active compounds read low 0.987 | S. cerevisiae deletion strains, locus YNL307C, strain MCK1, active compounds read low 0.99 | S. cerevisiae deletion strains, locus YNL322C, strain KRE1 (second series), active compounds read low 1.02 | S. cerevisiae deletion strains, locus YNR049C, strain mso1, active compounds read low 1.02 | S. cerevisiae deletion strains, locus YNR052C, strain pop2, active compounds read low 0.981 | S. cerevisiae deletion strains, locus YOL006C, strain TOP1, active compounds read low 1.08 | S. cerevisiae deletion strains, locus YOL012C, strain htz1 1.16 | S. cerevisiae deletion strains, locus YOL147C, strain pex11, active compounds read low 0.992 | S. cerevisiae deletion strains, locus YOR001W, strain rrp6, active compounds read low 1.06 | S. cerevisiae deletion strains, locus YOR061W, strain CKA2, active compounds read low 1.02 | S. cerevisiae deletion strains, locus YOR069W, strain VPS5, active compounds read low 1.01 | S. cerevisiae deletion strains, locus YOR070C, strain gyp1, active compounds read low 1.02 | S. cerevisiae deletion strains, locus YOR080W, strain dia2, active compounds read low 1.03 | S. cerevisiae deletion strains, locus YOR083W, strain WHI5, active compounds read low 0.981 | S. cerevisiae deletion strains, locus YOR106W, strain vam3, active compounds read low 0.977 | S. cerevisiae deletion strains, locus YOR136W, strain idh2, active compounds read low 0.986 | S. cerevisiae deletion strains, locus YOR144C, strain elg1, active compounds read low 0.993 | S. cerevisiae deletion strains, locus YOR184W, strain ser1, active compounds read low 0.987 | S. cerevisiae deletion strains, locus YOR231W, strain MKK1, active compounds read low 0.985 | S. cerevisiae deletion strains, locus YOR265W, strain rbl2, active compounds read low 1.03 | S. cerevisiae deletion strains, locus YOR270C, strain vph1, active compounds read low 1.06 | S. cerevisiae deletion strains, locus YOR290C, strain snf2, active compounds read low 0.963 | S. cerevisiae deletion strains, locus YOR316C, strain cot1, active compounds read low 0.983 | S. cerevisiae deletion strains, locus YPL051W, strain arl3, active compounds read low 1.02 | S. cerevisiae deletion strains, locus YPL078C, strain atp4, active compounds read low 0.98 | S. cerevisiae deletion strains, locus YPL106C, strain sse1, active compounds read low 0.997 | S. cerevisiae deletion strains, locus YPL240C, strain hsp82, active compounds read low 1.01 | S. cerevisiae deletion strains, locus YPL241C, strain CIN2, active compounds read low 1 | S. cerevisiae deletion strains, locus YPL256C, strain CLN2, active compounds read low 0.979 | S. cerevisiae deletion strains, locus YPR119W, strain clb2, active compounds read low 0.982 | S. cerevisiae deletion strains, locus YPR141C, strain kar3, active compounds read low 0.982 | S. cerevisiae deletion strains, locus YPR163C, strain tif3, active compounds read low 0.986 | S. cerevisiae deletion strains, locus YPR167C, strain met16, active compounds read low 0.984 | S. cerevisiae deletion strains, strain wtn01, active compounds read low 0.974 | S. cerevisiae strains, strain wild type, active compounds read low 1.01
